This is part of a sample that, as a whole, favours compounds with a hit. Of some 79,000 tested, about 15% had one in any assay. Values without a mark were called inactive. Active and inactive are the calls of the source. Cut-off read from the data, not from the text of the source: active = growth inhibition above about 70%; inactive = the rest.

Test [1] in a line: NCI Yeast Anticancer Drug Screen. Data for the rad50 strain (AID 155).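 Note: 0% = growth of vehicle-only cultures of the same strain.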 Conditions: S. cerevisiae rad50 strain growth inhibition; at 50.0 µM; stronger effect = higher value. The method, boiled down: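 Readout: growth inhibition relative to vehicle-treated cultures. Compound exposure was carried out in a genetically defined yeast strain deficient in DNA damage repair.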
Test [2] in a line: NCI Yeast Anticancer Drug Screen. Data for the mec2-1 strain (AID 157). Conditions: S. cerevisiae mec2-1 strain, at 50.0 µM, stronger effect = higher value. The method, boiled down:
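Mutant yeast (mec2-1) grown with compound; growth inhibition relative to vehicle control reported.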

The nature of test [3]: NCI Yeast Anticancer Drug Screen. Data for the sgs1 mgt1 strain (AID 161).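 Note: 0% = growth of cultures given vehicle only.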 Conditions: S. cerevisiae sgs1 mgt1 strain, at 50.0 µM, stronger effect = higher value. An outline of the steps: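 Percent growth inhibition was derived by comparing compound-exposed mutant yeast with vehicle-exposed cultures. The strain carries alterations in DNA damage repair.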
Test [4] is described as follows: NCI Yeast Anticancer Drug Screen. Data for the cln2 rad14 strain (AID 165).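 Note: 0% = growth equal to vehicle treated cultures.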 To be noted: S. cerevisiae cln2 rad14 strain, at 50.0 µM, stronger effect = higher value. An outline of the steps:
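Readout is yeast growth inhibition versus vehicle-treated controls, using a strain with cln2 and rad14 alterations exposed to compound.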

Test [5] can be described thus: NCI Yeast Anticancer Drug Screen. Data for the bub3 strain (AID 167). Conditions: S. cerevisiae bub3 mutant strain, at 50.0 µM, stronger effect = higher value. An outline of the steps:
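Readout: yeast growth inhibition, expressed relative to vehicle-only wells. The test organism is a mutant strain from a panel with lesions in DNA repair or checkpoint genes.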

Test [6] is described as follows: NCI Yeast Anticancer Drug Screen. Data for the mlh1 rad18 strain (AID 175). To be noted: S. cerevisiae mlh1 rad18 strain growth inhibition; at 50.0 µM; stronger effect = higher value. The method, boiled down: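 Genetically defined yeast (DNA repair-deficient) exposed to compounds; growth inhibition determined relative to vehicle.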

For the compound `COc1cc([N+](=O)[O-])cc(C(C)=O)c1O`, the growth inhibition in test [1] was 17.9%; in test [2] it was 37.2%; in test [3] it was 31.5%; in test [4], 2.45%; in test [5], 15.1%; in test [6], 38.5%.
Regarding `CCOC(=O)/C(=C\c1ccnc2ccccc12)P(=O)(OCC)OCC`, the growth inhibition in test [1] is 11.7%; in test [2], 4%; in test [3], 15.4%; in test [4] it was 11.1%; in test [5], 10.3%; in test [6], 23.1%.
For the compound `O.[Cl][Pt].[NH-]CC[S-]`, the growth inhibition in test [1] was -9.5%; in test [2], 4%; in test [3] it was 12.3%; in test [4], -9.6%; in test [5] it was 1.3%; in test [6], -2%.
For `Cc1ncc(CSCC(=O)O)c(N)n1`, the growth inhibition in test [1] is 3.5%; in test [2] it was -16.1%; in test [3], -5.05%; in test [4] it was -9.05%; in test [5], -8.7%; in test [6], -8.55%.
As to `COC(=O)c1c(C(=O)OC)c2ccccn2c1-c1cc(OC)c(Br)c(=O)o1`, the growth inhibition is -0.2% in test [1]; -17.8% in test [2]; -7.6% in test [3]; -18.9% in test [4]; -4.15% in test [5]; -105% in test [6].
For `O=C(O)CCNc1ccccc1C(=O)O`, the growth inhibition in test [1] was -8.4%; in test [2], -15.2%; in test [3] it was -13.9%; in test [4], -9.6%; in test [5], -40.8%; in test [6], -0.25%.
Take `COc1ccc(NC(=O)CC(=O)n2nc(-c3ccccc3)c(N=Nc3ccccc3C)c2-c2ccccc2)cc1`: the growth inhibition is -1.5% in test [1]; -2.1% in test [2]; -0.8% in test [3]; 7.8% in test [4]; 21.1% in test [5]; 6.65% in test [6].
As for `Cc1ccc(NC(=O)OCC(F)(F)C(F)(F)C(F)(F)F)c(NC(=O)OCC(F)(F)C(F)(F)C(F)(F)F)c1`, the growth inhibition was -9.15% in test [1]; -12.1% in test [2]; -8.6% in test [3]; -33.6% in test [4]; -4.05% in test [5]; 12.8% in test [6].
As for `O=C(O)Cc1cc2cccc([N+](=O)[O-])c2[nH]1`, the growth inhibition in test [1] was 1.4%; in test [2], 6.65%; in test [3] it was 8.75%; in test [4], -1.85%; in test [5], -16.1%; in test [6], 9.2%.
As to `O=C(OCC(OC(=O)c1ccccc1)C(OC(=O)c1ccccc1)C(OC(=O)c1ccccc1)c1nn[nH]n1)c1ccccc1` (stereo unspecified), the growth inhibition in test [1] was 73% (active); in test [2], 88.4% (active); in test [3], 59.4%; in test [4], 86.9% (active); in test [5], 85.2% (active); in test [6], 80.5% (active).
Take `COC(=O)C1(CC(=O)c2ccc(Cl)cc2Cl)NC(=S)NC(=O)C1C#N` (stereo unspecified): the growth inhibition in test [1] is 19.4%; in test [2] it was 9.05%; in test [3] it was -8.2%; in test [4], 16.2%; in test [5], 4.45%; in test [6], 18.8%.
Turning to `O=C1c2ccccc2-c2c1c1ccccc1c(=O)n2Cc1ccco1`, the growth inhibition in test [1] was 16.1%; in test [2], -29.2%; in test [3], -2.8%; in test [4], 8.85%; in test [5], -11.2%; in test [6] it was -18.9%.
`O=C(/C(=C\c1ccccc1)c1ccccc1)c1ccccc1`: the growth inhibition in test [1] was 25.1%; in test [2], 32.8%; in test [3], 26.4%; in test [4], -75.2%; in test [5] it was 28.2%; in test [6] it was 21.4%.
Consider `Cn1c(C(F)(F)F)nc2nc(Cl)c(Cl)nc21`, for which the growth inhibition was 16.6% in test [1]; 0.05% in test [2]; 20.7% in test [3]; 21.2% in test [4]; -32% in test [5]; 46% in test [6].
Turning to `[N-]=[N+]=Nc1nc2c(N)ncnc2n1C1OC(CO)C(O)C1O` (stereo unspecified), the growth inhibition in test [1] is 23.4%; in test [2] it was 16.4%; in test [3], 6.15%; in test [4] it was -22.8%; in test [5], -1.35%; in test [6], 20.9%.
Regarding `Clc1ccc(C2NC(c3ccc(Cl)cc3)NC(c3ccc(Cl)cc3)N2)cc1` (stereo unspecified), the growth inhibition in test [1] is 28.4%; in test [2] it was 14%; in test [3] it was 35.5%; in test [4], -5.4%; in test [5], 8.75%; in test [6] it was -2%.
Take `NC(=O)CNC(=O)c1ccc(N)cc1`: the growth inhibition in test [1] was 16.8%; in test [2] it was 7.6%; in test [3], 11.2%; in test [4], 15.6%; in test [5], 1.25%; in test [6], 18.4%.
As for `O=C1NC(=O)C(CCI)N1` (stereo unspecified), the growth inhibition in test [1] was 11.2%; in test [2], 0.15%; in test [3], 23.1%; in test [4], 16.9%; in test [5] it was -15.2%; in test [6], -12.7%.
In the case of `COc1ccc2ccc3c(c2c1)C(=O)C(CC(N)=O)C3` (stereo unspecified), the growth inhibition is 1.75% in test [1]; 1.2% in test [2]; -10.7% in test [3]; 0.4% in test [4]; -4.1% in test [5]; 15% in test [6].
As to `CC(O)(c1ccc(OCCC[N+](C)(C)C)cc1)C(C)(O)c1ccc(OCCC[N+](C)(C)C)cc1` (stereo unspecified), the growth inhibition in test [1] was -25.5%; in test [2], -17.1%; in test [3] it was -39%; in test [4], 12.9%; in test [5], -16.9%; in test [6], -27.6%.
As for `C[C@@H]1CCC[C@H]1C(N)C(=O)O` (stereo partly specified), the growth inhibition in test [1] is -18%; in test [2], 2%; in test [3] it was -3.85%; in test [4], -25.1%; in test [5], -18.1%; in test [6], -12.9%.

(Values after PubChem BioAssay (NCI).)
